Results reported in PubChem BioAssay AID902 (National Center for Advancing Translational Sciences (NCATS), 2007).
Screen size: about 130,000 compounds; about 1,900 (1.5%) were called active. Roughly 5% stayed inconclusive and do not appear here. Calls come from the whole dose curve; as a rule, active = well fitted cell-killing curve with a large enough effect; inconclusive = small, poorly fitted or top-dose-only effect; inactive = no such curve, though single readings can be large or run the other way. What follows is part of a selection rich in actives, with near analogues and random picks from the rest. Entries that show only a call come without a potency.

Test: qHTS Screen for Compounds that Selectively Target Cancer Cells with p53 Mutations: Cytotoxicity of p53ts Cells at the Nonpermissive Temperature; note: nearly all actives have a fitted effect of over 55% in size
Conditions: H1299-p53A138V viability at 39C, ATP luminescence, 24 h; series mostly up to 46.1 µM
Source text: NIH Chemical Genomics Center [NCGC] NIH Molecular Libraries Screening Centers Network [MLSCN] MLSCN Grant: 1 X01 MH079844-01 Assay Submitter (PI): Dr. SUN, YI, University of Michigan NCGC Assay Overview: Synthetic Lethal Screen for Compounds to Kill Cancer Cells with p53 Mutation. Tumor suppressor gene p53 serves as a major cellular barrier against tumorigenesis. […] The goal of this screening is to identify small molecule probes that selectively kill cancer cells with mutations in p53. This screening was carried out using two lines of H1299 lung cancer cells. The H1299-p53 A138V line express a temperature sensitive p53 mutant (p53ts) in which the mutant p53 protein (A138V) is in the mutant confirmation when grown at 39C (the nonpermissive temperature) and in the wild type conformation when grown at 32C (the permissive temperature). A H1299-neo line (p53 null) grown at both 39C and 32C were used as counter-screens to filter out false positive associated with temperature shifting. The small molecular compounds that selectively target mutant p53-containing cancer cells were selected as candidate probes for further study. A cytotoxicity assay based on the measurement of ATP contents in cells was used in this screen. Concentration-responses of all the compounds in the library collection were determined in qHTS using the cell lines and temperature conditions as above.
NCGC Assay Protocol Summary: Both the H1299-p53A138V and H1299-neo cell lines were provided by Dr.Yi Sun, a PI at the University Michigan. The cells were maintained and cultured at 37C. The resuspended frozen cells were used to plate the cells in the 1536-well assay plates at a density of 600 cells per well in 5 ul medium. The assay plates with the cells were incubated at 37C for 16 to 30 hours before the experiments. The library compounds in DMSO solution were added to the cells in assay plates and incubated 24 hours at 39C (for mutant p53 conformation) or 32C (for normal p53 conformation as control). An ATP_lite assay kit (PerkinElmer) was used to determine the cell viability. Tomaxifen (100uM) was used as the positive control for cell killing. Data were normalized to the controls for basal activity (DMSO only) and 100% killing (100uM tamoxifen). AC50 values were determined from concentration-response data modeled with the standard Hill equation. P53 assay protocol: 1. Reagent; 5 uL H1299-p53A138V or H1299-neo cell cells/well 2. Time; overnight; 37C incubation 3. Compounds; 23 nL; 5.9 nM to 46 uM 4. Controls; 23 nL; Tamoxifen 100 uM 5. Time; 24 hr; 39C incubation 6. Reagent; 3 uL; ATP_Lite reagent 7. Time; 20 min; Room Temperature 8. Detection; Luminescence; Viewlux plate reader Keywords: p53, synthetic lethal, cancer, cell viability, cytotoxicity, H1299 cell line, luminescence, MLSMR, MLSCN, NIH Roadmap, qHTS, NCGC
Potency is the fitted concentration of half-maximal effect.

| Structure (SMILES) | Potency |
| --- | --- |
| CCn1nc(C(=O)OCC(=O)N2c3ccccc3CC2C)c2ccccc2c1=O (stereo unspecified) | inactive |
| COc1ccc(C2C(C#N)=C(N)Oc3n[nH]c(C)c32)cc1CN1CCN(c2ccc(F)cc2)CC1 (stereo unspecified) | inactive |
| COc1ccc(-c2cc(-c3nc(-c4cc(OC)c(OC)c(OC)c4)no3)[nH]n2)c(OC)c1 | inactive |
| COc1cccc(-c2n[nH]c3c2C(c2cccc(O)c2)N(C)C3=O)c1 (stereo unspecified) | inactive |
| O=C(O)Cc1ccc(NC(=O)c2cccs2)cc1 | inactive |
| CC(C)(C)NC(=O)CSc1nc(-c2ccc(F)cc2)cc(C(F)(F)F)n1 | inactive |
| COc1ccccc1CNC(=O)CCCn1c(=O)c2ccccc2n(CC(=O)Nc2ccc(C)cc2Cl)c1=O | inactive |
| Cc1ccc2cc3cc(C(=O)N4CCCCCC4)oc3nc2c1 | 15.8 µM (active) |
| Cn1c(=O)nc2n(-c3ccc(Br)cc3)c3cccc(Cl)c3cc-2c1=O | inactive |
| Cc1ccc(NC(=O)c2ccc3[nH]c(C)cc(=O)c3c2)c(C)c1 | inactive |
| COc1ccc(C2C(C(C)=O)=C(O)C(=O)N2Cc2cccnc2)cc1 (stereo unspecified) | inactive |
| CCC(=O)N1c2ccccc2CC1C(=O)N1CCN(c2ccccc2)CC1 (stereo unspecified) | inactive |
| O=C(c1cccc(Cl)c1)N1CCN(CCc2ccncc2)CC1 | inactive |
| CCC(=O)Nc1cccc(C(=O)OCc2cc(=O)n3nc(CC)sc3n2)c1 | inactive |
| CCN(C(=O)Cn1c(=O)nc(-c2ccccc2)c2cc(Cl)ccc21)c1cccc(C)c1 | 15.8 µM (active) |
| c1ccc(-n2ncc3c2ncn2c(C4CCCCC4)nnc32)cc1 | inactive |
| CC(C)CC(=O)NCC(c1ccc2c(c1)OCO2)N1CCN(c2ccc(F)cc2)CC1 (stereo unspecified) | inactive |
| COc1ccc(CCNC(=O)c2cc3cccc4c3n2CC(C)S4)c(OC)c1OC (stereo unspecified) | inactive |
| CCOc1ccccc1CNCc1c(C(=O)O)c(C)n(Cc2ccc(C)cc2)c1C | inactive |
| Cn1c(=NC(=O)c2cnccn2)sc2ccccc21 | 10 µM (active) |
| CCOC(=O)c1ccccc1NS(=O)(=O)c1ccc(OC)cc1 | inactive |
| COc1ccc2nc(Nc3nc4cc5c(cc4s3)OCCO5)sc2c1 | inactive |
| Cc1ccc(NC(=O)c2cccc(N(C)C)c2)cc1NC(=O)c1ccc(O)cc1 | 7.94 µM (active) |
| CCOC(=O)Cc1ccc(NC(=O)Nc2c[nH]c(=O)[nH]c2=O)cc1 | inactive |
| CNC(=O)CN1C(=O)c2ccccc2S1(=O)=O | inactive |
| COc1ccc(-n2ncc3c(N4CCCc5ccccc54)ncnc32)cc1 | 10 µM (active) |

| Structure (SMILES) | Potency |
| --- | --- |
| Cc1cccc(NC(=O)CSc2ncc(-c3ccccc3)[nH]2)c1C | inactive |
| O=C(Cn1c(=O)nc(-c2ccccc2)c2cc(Cl)ccc21)NCc1ccc(Cl)cc1 | 10 µM (active) |
| CCCCOc1ccc(CN2C(=O)C(=O)c3cc(Br)cc(C)c32)cc1OC | 7.94 µM (active) |
| COc1ccc(CNC(=O)CSc2n[nH]c(-c3ccc(F)cc3)n2)cc1 | inactive |
| COc1cccc(CNC(=O)CSc2c3c(nc4cc(Cl)ccc24)CCCC3)c1 | inactive |
| Cn1c(=NC(=O)CSCC(=O)N2CCCCC2)sc2ccccc21 | inactive |
| CCOc1ccc(OCC)c(NS(=O)(=O)c2ccc3[nH]c(=O)ccc3c2)c1 | inactive |
| COc1ccc(S(=O)(=O)c2c(Nc3ccc(C)cc3)sc(C(=O)c3ccc(C)cc3)c2N)cc1 | inactive |
| Cc1ccccc1-c1nc(CS(=O)(=O)CC(=O)N2CCc3ccccc3C2)c(C)o1 | inactive |
| CC1(C)CC(=O)c2cc(OCC(=O)NCC3CCCO3)ccc2O1 (stereo unspecified) | inactive |
| Cc1ccccc1N1CC(c2nc3ccccc3[nH]2)CC1=O (stereo unspecified) | inactive |
| Cc1cccc(OCC(=O)N(Cc2ccc(C(C)C)cc2)Cc2ccco2)c1C | inactive |
| c1ccc(Nc2n[nH]nc2-c2ccccc2)cc1 | inactive |
| O=C(CCS(=O)(=O)c1ccccc1)N(Cc1cccnc1)c1nc2c(F)cccc2s1 | 31.6 µM (active) |
| Clc1ccccc1CSc1nncn2c1cc1occc12 | inactive |
| Cc1ccc(N2CC(NC(=O)Cc3cccs3)CC2=O)cc1 (stereo unspecified) | inactive |
| Cc1ccc(C(=O)Nc2ccc(OCc3cc(=O)n4c5c(sc4n3)CCCC5)cc2)cc1 | inactive |
| Cc1cc(C)c(NC(=O)CSc2nc3ccncc3[nH]2)c(C)c1 | inactive |
| c1ccc(Nc2nc(-c3ccncc3)cs2)nc1 | inactive |
| O=C(NCCCN1CCN(C2CCCCC2)CC1)Nc1ccccc1C(F)(F)F | inactive |
| Cn1c(=NC(=O)CSCC(=O)N2CCOCC2)sc2ccccc21 | inactive |
| Cc1csc(-c2nc3ccccc3n2C)n1 | 25.1 µM (active) |
| CCC1CCCCN1C(=O)Cn1c(=O)n(CCCCCC(=O)NCc2ccccc2)c(=O)c2sccc21 (stereo unspecified) | inactive |
| CCN(CC)c1cc(NC2CCCCC2)c2c3c(onc13)-c1ccccc1C2=O | inactive |
| COc1ccccc1Nc1cc(C(=O)NCCCN(C)C2CCCCC2)c2ccccc2n1 | 10 µM (active) |
| COc1ccc(-c2cc3ccc(OCc4nn[nH]n4)cc3oc2=O)cc1 | 12.6 µM (active) |

| Structure (SMILES) | Potency |
| --- | --- |
| Cc1ccc(C)c(N2CCN(c3ccc4cc(S(=O)(=O)N5CCC(C)CC5)ccc4n3)CC2)c1 | inactive |
| COc1ccc(CCN2C(=O)c3[nH]nc(-c4ccccc4O)c3C2c2ccc(C)cc2)cc1OC (stereo unspecified) | inactive |
| O=S(=O)(c1ccc(C2CCCCC2)cc1)N1CCN(c2ccc(Cl)c(Cl)c2)CC1 | inactive |
| Cc1ccc(NC(=O)c2nc(S(=O)(=O)Cc3cccc(C)c3)ncc2Cl)cc1 | 10 µM (active) |
| O=C(COc1ccccc1)NCCc1nc2ccccc2[nH]1 | inactive |
| CCCCOc1ccc(Cn2c(=O)oc3ccc(C)cc32)cc1OC | inactive |
| Cc1ccc2nc(-c3ccc(O)cc3)c(Nc3ccc4c(c3)OCO4)n2c1 | inactive |
| COc1ccc(OCCn2cc(C(=O)C3CCCCC3)c3ccccc32)cc1 | inactive |
| Cn1nc(-c2ccccc2)c(-c2ccccc2)c(C(=O)Nc2ccc(S(N)(=O)=O)cc2)c1=O | inactive |
| CCCc1nnc(NC(=O)CN2C(=O)c3ccccc3S2(=O)=O)s1 | 12.6 µM (active) |
| O=C(Nc1ncccn1)c1cccs1 | inactive |
| COC(=O)Cc1nc2ccccc2[nH]1 | inactive |
| CCOc1ccc(NC(=O)c2c(NC(=O)Cc3ccccc3)sc3c2CCCCC3)cc1 | 10 µM (active) |
| COc1ccc(C)cc1NC(=O)CCc1c(C)nn(-c2ccc(N3CCOCC3)nn2)c1C | inactive |
| CC1CCCN(S(=O)(=O)c2ccc3[nH]c(=O)cc(C(=O)NCCc4ccc(Cl)cc4)c3c2)C1 (stereo unspecified) | inactive |
| Cc1cccc(OCCSc2nc3ccccc3n2CC(=O)N2CCCCC2)c1C | inactive |
| COc1ccc2oc(-c3ccc(C)c(NC(=O)c4sc5ccccc5c4Cl)c3)nc2c1 | inactive |
| CCN(CC)C(=O)CSc1ncnc2c1cnn2-c1ccccc1 | inactive |
| O=C(Nc1cc(-c2nc3ccccc3o2)ccc1Cl)c1cc([N+](=O)[O-])ccc1N1CCOCC1 | inactive |
| COc1ccc(-n2ncc3c(N4CCc5ccccc54)ncnc32)cc1 | inactive |
| COc1ccc(OC)c(CCNC(=O)CCCn2c(=O)c3cccn3c3cccnc32)c1 | inactive |
| CCCCNc1ccc(-c2nc(-c3ccncc3)no2)cc1[N+](=O)[O-] | inactive |
| CN(C)CCCn1c(-c2ccc(Cl)cc2)csc1=Nc1ccccc1 | inactive |
| O=C(CSc1nccn1Cc1ccc(F)cc1)NCc1ccccc1 | inactive |
| CC(C)c1ccc(NC(=O)c2ccc(Cn3nc(N4CCN(c5ccccc5)CC4)ccc3=O)o2)cc1 | inactive |
| COC(=O)c1sc(NC(=O)c2ccc(OC)cc2OC)nc1C | 0.316 µM (active) |

| Structure (SMILES) | Potency |
| --- | --- |
| O=C(CSc1ncc(-c2ccccc2)[nH]1)Nc1ccc(F)cc1F | inactive |
| C=CC(=O)c1ccc2ccccc2c1 | 10 µM (active) |
| Cc1ccc(O)c(NC(=O)c2cc(-c3ccc(F)cc3)no2)c1 | inactive |
| CCC(=O)Oc1cccc(C(=O)Nc2ccc(-c3nnc(-c4ccco4)o3)cc2)c1 | inactive |
| O=C(Nc1cccnc1)c1ccc2c(c1)OCO2 | inactive |
| Cn1c(=O)c2c(-c3ccccc3Br)n(Cc3ccccc3)cc2n(C)c1=O | inactive |
| CCOC(=O)c1c(S(=O)(=O)N2CCCC(C(=O)NCc3cccc(C)c3)C2)c(C)n(C)c1C (stereo unspecified) | inactive |
| Cc1cccc(CSc2nc3ccncc3n2CC(=O)N(C)C2CCCCC2)c1 | inactive |
| Cn1c(-c2ccco2)nc2cc3ccccc3cc21 | 1.26 µM (active) |
| O=C(NCC(c1cccnc1)N1CCc2ccccc21)c1cccc(C(F)(F)F)c1 (stereo unspecified) | inactive |
| O=C(/C=C/c1cn(CC(O)CN2CCc3ccccc32)c2ccccc12)c1ccc(Br)cc1 (stereo unspecified) | inactive |
| CCC1(C)CC(=O)c2c(ccc3oc(C(=O)Nc4ccc(C(C)=O)cc4)c(C)c23)O1 (stereo unspecified) | inactive |
| Cc1oc2ccc(O)c(CN3CCC(C)CC3)c2c1C(=O)Nc1ccccc1 | inactive |
| CC(C)S(=O)(=O)c1oc(-c2ccc(F)cc2)nc1S(=O)(=O)c1ccc(F)cc1 | 3.16 µM (active) |
| CCOc1cc(C(=O)Nc2ncccn2)cc(OCC)c1OCC | inactive |
| Cc1cccc(C2CC(=O)Oc3c2c(=O)n(C)c2ccccc32)c1 (stereo unspecified) | inactive |
| Cc1nc(-c2ccc(NC(=O)c3cccs3)cc2)cs1 | 2.51 µM (active) |
| CCCOc1ccc(C2c3c(-c4ccccc4O)n[nH]c3C(=O)N2Cc2cccnc2)cc1 (stereo unspecified) | 12.6 µM (active) |
| Cc1ccc(Nc2ccc3cc(S(=O)(=O)N4CCCCC4)ccc3n2)cc1F | inactive |
| COc1ccc(Nc2cc(C(=O)NCCCN(C)c3ccccc3)c3ccccc3n2)c(OC)c1 | inactive |
| Cc1c2cnn(-c3ccccc3)c(=O)c2c(C)n1C(C)C(=O)Nc1ccc(Br)cc1F (stereo unspecified) | inactive |
| COc1ccc2cc(CNc3ccc(OC)c(OC)c3)c(=O)n(CC(=O)Nc3ccccc3F)c2c1 | inactive |
| Cc1ccc(C)c2sc(NC(=O)c3ccc(S(=O)(=O)N4CCCC4)cc3)nc12 | inactive |
